Compounds with a hit are over-represented: about 2.1% of the library has one in this group of screens.
YB-1 expr inh: inhibitors of YB-1 gene expression, primary screen, cell-based, fluorescence; delta delta Cp (YB-1 minus CDIP) (no concentration beside the values); U2OS, qRT-PCR YB-1 vs CDIP delta delta Cp, 16 h; hits give high values; zero = DMSO, each unit about twofold; 30,000 compounds, 0.37% hits;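 active means delta delta Cp rounded down to an integer at or above 3, about 3 SD of DMSO wells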;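 further: higher means less YB-1 transcript or more CDIP transcript relative to DMSO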
ROS inducer: ROS inducers in U2OS cancer cells, primary screen, cell-based, H2DCF-DA fluorescence | U2OS ROS induction | ROS induction (% of piperlongumine), % at 10 µM | 46,000 compounds, 2% hits | AID 624156, 2012; in the data active means ROS induction above about 79%, passing the limit was not always enough;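 further: 0% = DMSO vehicle median and 100% = reference compound median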
* = called active by the depositor.

Results for C[C@@H]1CCCCO[C@@H](CN(C)C(=O)CCCN(C)C)[C@@H](C)CN([C@H](C)CO)C(=O)c2cc(NS(=O)(=O)c3ccc(F)cc3)ccc2O1 ?
YB-1 expr inh: -0.13; ROS inducer: 8

What do the screens show for `Cc1ccc(OCC(=O)Nc2ccc3oc(-c4ccccc4C)nc3c2)c(C)c1`?
ROS inducer: 18

What do the screens show for `O=C1N(CCS(=O)(=O)c2ccccc2)Cc2ccccc2[C@H]2OC(c3ccc(OCCCO)cc3)=N[C@@]12Cc1ccccc1`?
YB-1 expr inh: -0.43; ROS inducer: 117*

Results for C[C@H](CO)N1C[C@H](C)[C@H](CN(C)Cc2ccc(-c3ccccc3)cc2)Oc2ccc(NS(=O)(=O)c3ccc(Cl)cc3)cc2CC1=O ?
YB-1 expr inh: 0.33; ROS inducer: 142*

Results for C[C@@H]1CCCCO[C@@H](CN(C)S(=O)(=O)c2ccc(Cl)cc2)[C@@H](C)CN([C@H](C)CO)C(=O)c2cc(NS(=O)(=O)c3ccc(F)cc3)ccc2O1 ?
YB-1 expr inh: 0.36; ROS inducer: 118*

How did Cc1cc(/N=C\N(C)C)n2c(nc3ccccc32)c1C#N do in these assays?
ROS inducer: 48

How did CC1=C/C(=C\N(C)c2ccccc2)C(=O)S1 do in these assays?
ROS inducer: 23

What do the screens show for `O=C(O)CCC(=O)N1N=C(c2c(-c3ccccc3)c3cc(Cl)ccc3[nH]c2=O)CC1c1ccccc1` (stereo unspecified)?
ROS inducer: -7

What do the screens show for `CC(C)c1ccc(NC(=O)NCC2CCCO2)cc1` (stereo unspecified)?
ROS inducer: -8

What do the screens show for `COc1ccc(-c2cc(CC(C)C)nc(N)c2C#N)cc1`?
ROS inducer: 5

Results for COc1ccc(OC)c2c1CC(C)(C)n1c(-c3ccc(Cl)cc3)nnc1-2 ?
ROS inducer: -5

Results for O=C(N/N=C/c1c(F)c(F)c(F)c(F)c1F)c1ccccn1 ?
YB-1 expr inh: -0.4; ROS inducer: 117*

Results for CN1CCN(NC(=O)CCN2C(=O)/C(=C\c3ccccc3)SC2=S)CC1 ?
YB-1 expr inh: -0.018; ROS inducer: 4

What do the screens show for `O=C(c1ccc2c(=O)n(CCC3=CCCCC3)c(=S)[nH]c2c1)N1CCCC1`?
ROS inducer: 8

How did O=C(c1ccccc1)N1Cc2ccccc2C[C@@]2(N=C(c3ccc(OCCCO)cc3)O[C@H]2c2ccccc2)C1=O do in these assays?
YB-1 expr inh: -0.1; ROS inducer: 67

How did COc1ccc(S(=O)(=O)N(C)C[C@@H]2Oc3ccc(NC(=O)Nc4ccc(F)cc4)cc3C(=O)N([C@H](C)CO)C[C@@H]2C)cc1 do in these assays?
YB-1 expr inh: 0.019; ROS inducer: 130*

What do the screens show for `C[C@@H]1CN([C@H](C)CO)C(=O)c2cccc(NC(=O)c3ccc(-c4nccs4)cc3)c2O[C@@H]1CN(C)S(=O)(=O)c1cccs1`?
YB-1 expr inh: -0.66; ROS inducer: 1

What do the screens show for `Cc1ccc2[nH]c(=O)c3cc(C(=O)NCCCN4CCN(c5ccc(F)cc5)CC4)sc3c2c1`?
ROS inducer: 22

What do the screens show for `c1ccc(C2OCC3OC(c4ccccc4)OC3CO2)cc1` (stereo unspecified)?
YB-1 expr inh: -1; ROS inducer: -3

Results for CCCN(CCC)C(=O)CSc1nc2ccsc2c(=O)n1Cc1ccccc1Cl ?
ROS inducer: 38

Results for COC(=O)C(CC#Cc1ccc2c(c1)[C@]1(C(=O)N2)[C@H](c2ccccc2OCCO)N2[C@H](c3ccccc3)[C@H](c3ccccc3)OC(=O)[C@H]2[C@@H]1C(=O)NC[C@H](O)c1ccccc1)C(=O)OC ?
YB-1 expr inh: -0.0048; ROS inducer: 205*

What do the screens show for `CCOc1cccc2cc(-c3nc4ccccc4s3)c(=O)oc12`?
YB-1 expr inh: 0.062; ROS inducer: 17

How did CC(C)(C)c1ccc(-c2cc3ccccn3c2)cc1 do in these assays?
YB-1 expr inh: 10*; ROS inducer: 7

How did N#Cc1cc(C#N)c(SCC(=O)NC2CCCCC2)nc1N do in these assays?
YB-1 expr inh: -0.034; ROS inducer: 44

How did CC(NC(=O)Cn1cccc1C(=O)c1ccccc1)C12CC3CC(CC(C3)C1)C2 (stereo unspecified) do in these assays?
ROS inducer: 1

How did COCCOC(=O)N1C(=O)[C@@]2(c3cc(C#CCC(C(=O)OC)C(=O)OC)ccc31)[C@H](c1ccccc1OCCO)N1[C@H](c3ccccc3)[C@H](c3ccccc3)OC(=O)[C@H]1[C@@H]2C(=O)NC[C@H](O)c1ccccc1 do in these assays?
YB-1 expr inh: -0.27; ROS inducer: 320*

Results for CCc1ccccc1N(CC)C(=O)Cn1ncc2c1-c1ccccc1OC2 ?
ROS inducer: -1

How did CC(=O)O[C@H]1[C@H](Oc2ccccc2COC(=O)C2(O)C=CCCC2=O)O[C@H](COC(=O)C2(O)C=CCCC2=O)[C@@H](O)[C@@H]1O (stereo partly specified) do in these assays?
YB-1 expr inh: 0.081; ROS inducer: 89*

How did Cc1cc(C(=O)Nc2cccc3c2O[C@H](CN(C)Cc2ccc(-c4ccccc4)cc2)[C@@H](C)CN([C@@H](C)CO)C3=O)n(C)n1 do in these assays?
YB-1 expr inh: -0.35; ROS inducer: 214*

What do the screens show for `CN1C(C(=O)c2ccccc2)C(=O)c2ccccc2S1(=O)=O` (stereo unspecified)?
YB-1 expr inh: 0.044; ROS inducer: 13

Results for COc1ccc(NC(=O)Nc2ccc3c(c2)C(=O)N([C@H](C)CO)C[C@H](C)[C@@H](CN(C)Cc2ccc(C(=O)O)cc2)OCCCC[C@@H](C)O3)cc1 ?
YB-1 expr inh: -0.26; ROS inducer: 48

What do the screens show for `[N-]=[N+]=NCc1ccccc1C[C@]1(C(=O)N2CCCCC2)N=C(c2ccc(OCCCO)cc2)O[C@H]1c1ccccc1`?
YB-1 expr inh: -0.063; ROS inducer: 155*

What do the screens show for `CC(C)(c1ccccc1)c1ccc(OCC(=O)NC2CCCC2)cc1`?
ROS inducer: 1

Results for Cc1cc(C)c2c(n1)sc1c(=O)n(Cc3ccccc3Cl)nnc12 ?
ROS inducer: 81*

Results for C=CC[C@@]12N=C(c3ccc(OCCCO)cc3)O[C@@H]1c1ccccc1CN(CCS(=O)(=O)c1ccccc1)C2=O ?
YB-1 expr inh: -0.31; ROS inducer: 60

Results for O=C(NCC1CC1)c1ccccc1NS(=O)(=O)c1ccc(F)cc1F ?
ROS inducer: -5

Results for O=C(NCc1ccccn1)c1ccc(NC(=O)c2ccco2)cc1 ?
ROS inducer: -6

What do the screens show for `COc1ccc(CN(C)C[C@H]2Oc3c(NC(=O)Nc4ccccc4)cccc3C(=O)N([C@@H](C)CO)C[C@H]2C)cc1`?
YB-1 expr inh: -0.071; ROS inducer: 4

Results for C[C@@H]1CN([C@H](C)CO)C(=O)Cc2cc(NS(=O)(=O)c3ccccc3)ccc2O[C@H]1CN(C)Cc1ccc(C(F)(F)F)cc1 ?
YB-1 expr inh: -0.13; ROS inducer: 217*
